aSyn UTR inh = MLPCN primary screen, SNCA 5' untranslated region; hit rate 0.82% among 300,000; inhibition, % (tested at 7.5 µM); AID 1813; alpha-synuclein 5'UTR reporter, inhibitor activity; in the data active = inhibition above about 60%; inconclusive = no clear call, values can overlap the other calls;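 also: H4 neuroglioblastoma cells stably carrying SNCA 5'UTR luciferase fusion; 0% = DMSO wells and 100% = positive control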
BaF3 parental = reduces parental Ba/F3 cell viability, JAK2V617F counter-screen | CellTiter-Glo ATP luminescence | inhibition, % at 5.6 µM | hit rate 1.1% among 220,000;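 active = inhibition above a per-campaign cutoff, the mean inhibition of all tested compounds plus 3 SD, cut at about 27% in these data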;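 also: 0% = DMSO wells and 100% = JAK Inhibitor I control wells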
KLF5 inhibitor = suppresses KLF5 promoter-driven expression | DLD-1 KLF5 promoter-luciferase reporter, luminescence | hit rate 0.23% among 290,000 | inhibition, % at 5 µM;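 active = inhibition above a per-plate limit of that plate's mean compound inhibition plus 3 SD, cut at about 60% in these data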;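 also: 0% = DMSO wells and 100% = LY294002 at 200 µM; higher means less KLF5 promoter-driven luciferase light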
IEC-6 tox-1 = kills IEC-6 intestinal cells in KLF5 counter-screen; IEC-6 cytotoxicity, luminescence viability; inhibition, % at 5 µM; hit rate 0.78% among 290,000; AID 1825;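 also: 0% = plate median of test compound wells and 100% = cytotoxic reference compound wells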
APP 5UTR inh = APP translation inhibition. SH-SY5Y APP 5'UTR-luciferase reporter, luminescence. inhibition, % at 2 µM. hit rate 0.82% among 190,000. AID 1285;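 active = inhibition above a set limit, derived from the sample mean plus 3 SD, cut at about 45% in these data; inconclusive = one replicate passes the limit while the other fails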
Ba/F3 V617F tox = loss of viability in JAK2V617F-driven Ba/F3 cells. Ba/F3 EpoR-JAK2V617F viability, ATP luminescence. inhibition, % at 5.6 µM. hit rate 1.1% among 220,000. AID 1446;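 active = inhibition above the campaign mean plus 3 SD over all tested compounds, cut at about 24% in these data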;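 also: cytokine-independent growth of Ba/F3 cells driven by EpoR plus mutant JAK2; 0% = DMSO-treated cells and 100% = JAK inhibitor I control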
BaF3 parental 2 = parental Ba/F3 viability inhibition for JAK2V617F counter-screen; shares compounds with Ba/F3 V617F tox; CellTiter-Glo luminescence; cells kept alive by added IL-3; inhibition, % at 5.6 µM; hit rate 31% among 580; AID 1520;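 active = cell growth inhibition above the hit limit set in the earlier mutant JAK2 cell screen, cut at about 27% in these data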;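 also: plate controls were DMSO-treated cells for no effect and JAK Inhibitor I control wells for full effect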
JAK2V617F confrm = Ba/F3 EpoR-JAK2V617F viability loss, confirmation; hit rate 66% among 580; CellTiter-Glo luminescence; inhibition, % at 5.6 µM; shares compounds with Ba/F3 V617F tox;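 active = mean inhibition above the hit cutoff derived in the earlier primary screen, cut at about 25% in these data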;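 also: 0% = DMSO-treated cells and 100% = JAK inhibitor I control wells; higher means lower luminescence from reduced cell ATP and viability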
KLF5 confirm = KLF5 inhibition, confirmation assay | inhibition, % at 4 µM | hit rate 79% among 610 | AID 1834 | DLD-1 KLF5 promoter firefly luciferase reporter, luminescence | shares compounds with KLF5 inhibitor;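 active = inhibition above a set limit taken from the earlier primary screen, cut at about 63% in these data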;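 also: 0% = DMSO wells and 100% = LY294002 at 200 µM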
IEC-6 tox-2 = kills rat IEC-6 cells in KLF5 counter-screen. shares compounds with KLF5 inhibitor. AID 1905. hit rate 56% among 610. IEC-6 rat intestinal cells, viability luminescence. inhibition, % at 4 µM; in the data active = inhibition above about 23%;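 also: cells exposed to compounds for 48 hours before viability read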
IEC-6 tox confirm = IEC-6 cytotoxicity, confirmation assay | IEC-6 rat intestinal epithelial viability, luminescence | inhibition, % at 5 µM | hit rate 63% among 1,900 | shares compounds with IEC-6 tox-1 | AID 1907;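 also: 0% = vehicle and 100% = reference cytotoxic drug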
* = called active by the depositor; ? = inconclusive; . = not tested or not shown. The list is not random: actives were taken first. Their share in the collection is about 2.2%. Rule as the data show it, unless noted: active = inhibition above about 22%; inactive = the rest.

SMILES | aSyn UTR inh | BaF3 parental | KLF5 inhibitor | IEC-6 tox-1 | APP 5UTR inh | Ba/F3 V617F tox | BaF3 parental 2 | JAK2V617F confrm | others
O=C1CCCN1CCCN=c1c([N+](=O)[O-])nn(-c2ccc(Cl)cc2)n1O | 42.8 | 24.7 | -17.8 | 17.8 | 5.6 | 32.0* | 8.1 | 38.1*
O=C(CSc1nc2cc(C(=O)O)ccc2c(=O)n1-c1ccc(F)cc1)Nc1ccc(F)c(F)c1F | 1.4 | . | 7.2 | 1.5 | . | . | . | .
CCCN(CC(=O)Nc1ccccc1OC)C(=O)c1ccncc1 | -15.6 | . | -26.8 | 3.8 | . | . | . | .
O=C(c1ccco1)N(Cc1cc2ccccc2[nH]c1=O)CC1CCCO1 (configuration not stated) | 19.5 | 1.1 | -29.1 | 10.1 | 9.7 | 68.5* | -2.3 | -4.1
COc1cc(CCC(=O)Nc2ncc(C)s2)cc(OC)c1OC | 13.1 | . | -5.1 | 2.1 | . | . | . | .
COc1ccccc1N1CCN(S(=O)(=O)c2c(C(=O)N3CCOCC3)c(C)n(C)c2C)CC1 | 3.3 | . | -32.9 | 5.1 | . | . | . | .
COc1cc(NC(=O)c2n[nH]c(=O)c3ccccc23)cc(OC)c1 | 1.7 | -10.7 | -5.0 | 2.8 | . | -0.7 | . | .
COc1ccccc1N(C(=O)c1ccco1)C(C(=O)NC1CCCC1)c1ccncc1 (configuration not stated) | -1.4 | . | -21.5 | 2.3 | . | . | . | .
CC(C)[C@H](NC(=O)N1CCn2c1nc1ccccc12)C(=O)NC1CCCCC1 | 1.2 | . | -13.4 | -8.8 | . | . | . | .
Cc1c(/C=N/Nc2nc3ccccc3[nH]2)c2ccccc2n1C | -60.9 | -0.9 | -60.0 | 18.0 | . | -1.2 | . | .
COc1ccc(-c2[nH]ncc2CN2CCC(O)(c3ccc(Cl)cc3)CC2)cc1 | 87.4* | 10.6 | -6.5 | 34.3* | . | 41.5* | 34.2* | 40.7* | IEC-6 tox confirm=23.4*
Nc1nc(=S)c2ncn(C3OC(CO)C(O)C3O)c2[nH]1 (configuration not stated) | 18.3 | 25.0 | -26.8 | 10.3 | . | 45.0* | 7.0 | 29.6*
CN(C)c1ccc(/C=C/c2nc3ccccc3c(=O)[nH]2)cc1 | 87.4* | . | 99.1* | 19.5 | . | . | . | . | KLF5 confirm=94.1*;IEC-6 tox-2=2.2
COc1ccccc1N(C(=O)CCl)c1cn(C(C)=O)c2ccccc12 | 38.1 | -1.0 | -7.4 | 56.8* | . | 74.9* | 4.1 | 86.9* | IEC-6 tox confirm=23.3*
COc1cccc(C(C)NC(=O)c2ccncc2)c1 (configuration not stated) | -8.3 | . | 4.3 | 9.3 | . | . | . | .
COc1cccc(/C=N/Nc2nccnc2Cl)c1O | 89.6* | 94.5* | 104.0* | 6.9 | 51.0* | 94.8* | . | . | KLF5 confirm=90.0*;IEC-6 tox-2=-4.0
Cc1ccnc(NC(=O)c2ccccc2NC(=O)c2ccc(Cl)cc2Cl)c1 | 69.3* | . | 67.2* | 77.6* | . | . | . | . | KLF5 confirm=69.2*;IEC-6 tox-2=49.5*;IEC-6 tox confirm=59.5*
O=C(Nc1ccccc1)C1=C(c2ccccc2)S(=O)(=O)CCS1(=O)=O | 15.8 | 1.0 | 23.9 | 27.9* | 87.0* | 84.6* | 66.1* | 100.1* | IEC-6 tox confirm=23.5*
Cc1ccc(S(=O)(=O)N2CCC(C(=O)N[C@@H](C)C(=O)Nc3ccc4c(c3)OCO4)CC2)cc1 | -4.5 | 7.4 | -22.5 | 1.8 | . | 43.3* | -0.2 | 6.2
CN(C)CCC#CC(O)(c1ccccc1)c1ccccc1 | -9.5 | 9.0 | -14.6 | -8.1 | 2.4 | 0.0 | . | .
O=[N+]([O-])c1cc(S(=O)(=O)O)cc([N+](=O)[O-])c1NN(c1ccccc1)c1ccccc1 | 3.0 | . | -5.3 | -4.2 | . | . | . | .
CC(C)C(=O)Nc1ccc(C(=O)NCc2cccnc2)cc1 | 5.7 | 20.5 | -24.9 | 61.9* | -21.0 | 59.7* | 35.0* | 98.8* | IEC-6 tox confirm=23.3*
O=S(=O)(c1cccs1)N1CCN(c2ccc(O)cc2)CC1 | 18.6 | -1.9 | -7.1 | 24.3* | . | 65.5* | 6.4 | 60.1* | IEC-6 tox confirm=5.8
CC#CC[N+](C)(C)CC(=O)c1ccccc1 | 0.0 | 0.3 | -11.7 | -1.7 | . | -0.4 | . | .
O=S(=O)(Nc1cc(Sc2ncn[nH]2)c(O)c2ccccc12)c1ccccc1 | . | 99.4* | 68.0* | 85.1* | 75.8* | 95.1* | . | . | KLF5 confirm=-12.8;IEC-6 tox-2=5.7;IEC-6 tox confirm=-4.3
SMILES | aSyn UTR inh | BaF3 parental | KLF5 inhibitor | IEC-6 tox-1 | APP 5UTR inh | Ba/F3 V617F tox | BaF3 parental 2 | JAK2V617F confrm | others
CCN(CC)c1ccc2cc(-c3nc4ccccc4[nH]3)c(=O)oc2c1 | 27.9 | 1.9 | -117.3 | 4.6 | -185.2 | -0.7 | . | .
OC1(c2ccc(Cl)cc2)CCN(Cc2cn[nH]c2-c2ccc(F)cc2)CC1 | ? | 2.7 | -13.1 | 43.1* | . | 45.2* | 18.3 | 34.5* | IEC-6 tox confirm=26.0*
CCN(CC)c1ccc(/C=N/Nc2nc3ccccc3[nH]2)cc1 | -25.5 | -2.0 | -52.2 | 41.1* | 11.6 | 49.8* | 4.8 | 64.3*
O=C(Nc1nc2cc3c(cc2s1)OCO3)C1=COCCO1 | 94.5* | 14.6 | 77.8* | 21.1 | -75.2 | 11.4 | . | . | KLF5 confirm=49.2;IEC-6 tox-2=12.1
COc1cccc(NC(=O)N2CCCC2C(=O)NC23CC4CC(CC(C4)C2)C3)c1 (configuration not stated) | -1.3 | . | 2.9 | 6.1 | . | . | . | .
O=C(OCn1ncc(Cl)c(Cl)c1=O)c1ccccc1Cl | 50.0 | -6.7 | -10.2 | 89.0* | 86.8* | 25.7* | 5.9 | 97.8*
CC(C)(C)c1nc2sc3c(c2c(=O)o1)CCCC3 | 4.7 | 3.9 | 68.7* | -2.8 | 9.8 | 2.4 | . | . | KLF5 confirm=2.5;IEC-6 tox-2=-6.3
O=C(CNC(=O)c1ccccc1Br)N/N=C/c1ccco1 | 2.9 | . | -26.3 | -2.3 | . | . | . | .
Cc1ccc(C)c(NC(=O)COC(=O)COc2cccc3c2OC(C)(C)C3)c1 | 16.1 | . | . | . | . | . | . | .
O=[N+]([O-])c1cc2c(cc1/C=N\NS(=O)(=O)c1ccccc1)OCO2 | 17.3 | -2.3 | -20.6 | -6.0 | -1.8 | -3.0 | . | .
O=c1[nH]c(COc2ccccc2)nc2ccccc12 | -69.7 | . | -115.2 | 2.6 | . | . | . | .
C/C(=N\N=C(N)N)c1cc(Cl)ccc1Cl | 64.7* | 7.7 | -3.0 | 31.1* | -26.0 | 44.3* | -4.4 | 22.7 | IEC-6 tox confirm=7.1
CC(=O)NNC(=S)Nc1cc(S(=O)(=O)N(C)C)ccc1C | 5.6 | 4.2 | -9.0 | -0.5 | -27.7 | 3.4 | . | .
CSCCC(NC(=O)c1ccccc1Cl)C(=O)Nc1cccc(S(=O)(=O)N2CCCC2)c1 (configuration not stated) | 9.7 | . | . | . | . | . | . | .
Oc1c(C(Nc2nccs2)c2ccc(C(F)(F)F)cc2)ccc2cccnc12 (configuration not stated) | 55.1 | 53.5* | 62.0* | 43.8* | 65.8* | 59.6* | . | . | KLF5 confirm=83.7*;IEC-6 tox-2=57.4*;IEC-6 tox confirm=62.0*
